This is a sample that favours compounds with a hit; in the whole collection about 3% have one here.
esBAF inh: Bmi1 luciferase reporter increase in mESCs, primary screen, esBAF inhibitor project, mouse ES cells, Bmi1 luciferase knock-in, single point; 24 h; 100% = twice the neutral-well signal; reporter increase, % at 12.5 µM; actives 2% (n = 350,000); AID 602393, 2012; in the data active means activation above about 40%; inconclusive means no clear call, values can overlap the other calls;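 further: 0% = median of the plate's neutral control wells and 100% = double that signal; a rise in the Bmi1 reporter signal indicates esBAF inhibition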
C2C12 statin: suppressors of statin myotoxicity in C2C12 myotubes, primary screen, cell-based, single point, plate reader | C2C12 myotubes + simvastatin, ATP luminescence, 48 h; scaled: DMSO 0, geranylgeraniol control 100 | rescue of ATP level, % at 7.49 µM | actives 0.78% (n = 330,000) | AID 602340, 2012;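 active means mean ATP rescue above about 67%, or every replicate alone reaching that limit, limit read from the data, passing the limit was not always enough; inconclusive means no clear call, values can overlap the other calls; inactive means mean under the limit and some replicate under it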;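 further: myotubes were challenged with 10 µM simvastatin during compound exposure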
MITF act: activators of MITF-driven TRPM1 promoter reporter, primary screen, cell-based, SK-MEL-5, luciferase, single point; SK-MEL-5 TRPM1-promoter luciferase, 24 h; % of positive control, neutral wells = 0; activation, % at 12.5 µM; actives 0.75% (n = 300,000);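 active means mean activation of at least 80% with every replicate also reaching 80%; inconclusive means mean reaches 80% but some replicate falls short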;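 further: 0% = neutral control wells and 100% = parthenolide positive control wells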
Wnt act: Wnt/beta-catenin pathway activators, primary screen, cell-based, plate reader, single point | Wnt/beta-catenin reporter cell assay, activator | activation, % at 9.35 µM | actives 1.2% (n = 300,000); in the data active means activation above about 30%, passing the limit was not always enough; inconclusive means no clear call, values can overlap the other calls;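 further: 0% = neutral control wells and 100% = positive control wells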
* marks the source's active call; other numbers are inactive results.

For CC(C)NC(NC(=O)Cc1ccccc1)C(Cl)(Cl)Cl (centres undefined) the results were esBAF inh -8, C2C12 statin -23 and MITF act 9.
Screening C[C@H](CO)N1C[C@H](C)[C@H](CN(C)C(=O)Nc2ccc3c(c2)OCO3)Oc2ncc(C#Cc3ccc(F)cc3)cc2C1=O returned esBAF inh 0 and C2C12 statin 74*.
Screening O=C(c1cccs1)N1CCN(C(=O)c2cn(-c3ccccc3)nc2-c2ccccc2)CC1 returned esBAF inh 54*, C2C12 statin 1, MITF act 25 and Wnt act 12.
Screening Cc1ccc(NC(=O)CN2CCN(C(=O)C3CCCO3)CC2)c(C)c1 (centres undefined) returned esBAF inh -10, C2C12 statin 3, MITF act 1 and Wnt act 1.
O=C(Cc1c(O)c2ccccc2[nH]c1=O)NCc1ccccc1F was read as esBAF inh 2, C2C12 statin 60 and Wnt act -1.
For CCCN(C)C[C@H]1Oc2cc(C#Cc3ccccc3)ccc2S(=O)(=O)N([C@H](C)CO)C[C@H]1C the results were esBAF inh 0 and C2C12 statin 0.
CN(C)c1ccc(C#Cc2ccc3cc(CCCO)oc(=O)c3c2)cc1 was read as esBAF inh 57*, C2C12 statin -24, MITF act 93* and Wnt act inconclusive.
For CCC(=O)N[C@@H]1CC[C@@H](CCNC(=O)Nc2ccc(F)cc2)O[C@H]1CO the results were esBAF inh 6 and C2C12 statin -3.
For Cc1ccc(S(=O)(=O)N/N=C2/CC(c3ccccc3)Oc3ccccc32)cc1 (centres undefined) the results were esBAF inh 14, C2C12 statin 88* and MITF act 3.
Screening C[C@@H]1CN([C@@H](C)CO)C(=O)c2cc(NC(=O)CCCN(C)C)ccc2O[C@@H](C)CCCCO[C@H]1CN(C)Cc1ccccc1 returned esBAF inh 1 and C2C12 statin -16.
Screening Cc1cc(Cl)ccc1OCC(=O)NCc1ccncc1 returned esBAF inh 62*, C2C12 statin 3 and MITF act 18.
Screening COC(=O)C1CCN(S(=O)(=O)c2c(C)n(C)c(=O)n(C)c2=O)CC1 returned esBAF inh -8, C2C12 statin 10, MITF act 1 and Wnt act 48*.
`Cc1cc(O)c(N=Nc2ccc(C(=O)O)cc2)cc1C` gave esBAF inh 67*, C2C12 statin -22, MITF act 17 and Wnt act 17.
`C[C@@H]1CN([C@@H](C)CO)C(=O)c2cc(NC(=O)Nc3ccc(C(F)(F)F)cc3)ccc2O[C@H]1CN(C)C(=O)Nc1ccc2c(c1)OCO2` gave esBAF inh 32 and C2C12 statin -51.
For CC(=O)c1ccc(NC(=O)c2noc3c2CCC3)cc1 the results were esBAF inh -54, C2C12 statin 2, MITF act -53 and Wnt act 3.
Screening COc1ccc(S(=O)(=O)Nc2cccc3c2O[C@H](CN(C)S(=O)(=O)c2ccc(F)cc2)[C@@H](C)CN([C@H](C)CO)C3=O)cc1 returned esBAF inh 9 and C2C12 statin 39.
N=c1oc2ccccc2cc1C(=O)Nc1cccc(F)c1 was read as esBAF inh -2, C2C12 statin 4, MITF act 6 and Wnt act 15.
C[C@H](CO)N1C[C@H](C)[C@H](CN(C)Cc2ccc(C(=O)O)cc2)Oc2ccc(NS(=O)(=O)c3ccccc3)cc2C1=O was read as esBAF inh 2.
Screening N#C/C(=C\c1ccc(Sc2ccccc2)o1)c1nc2ccccc2[nH]1 returned MITF act 121* and Wnt act -3.
O=C(/C=C/c1ccccc1)c1c[nH]c2ccccc12 was read as esBAF inh 20, C2C12 statin -32, MITF act 77 and Wnt act 46*.
CCC(=O)Nc1ccc2c(c1)C(=O)N(C)C[C@H](OC)[C@@H](C)CN(Cc1cccc(F)c1)[C@@H](C)CO2 was read as esBAF inh -5 and C2C12 statin 2.
For C[C@@H]1CCCCO[C@H](CN(C)C(=O)c2ccncc2)[C@@H](C)CN([C@@H](C)CO)C(=O)c2cc(NC(=O)CCC(F)(F)F)ccc2O1 the results were esBAF inh 3.
O=C(c1cnc(Cc2c[nH]c3ccccc23)c(I)c1)N1CCCCC1 was read as esBAF inh 49*, C2C12 statin 5 and Wnt act 7.
O=C(Nc1ncccc1Cl)c1cc2ccccc2o1 was read as esBAF inh inconclusive, C2C12 statin 14, MITF act 51 and Wnt act 46*.
For CCOC(=O)/C=c1\s/c(=C\c2ccc3c(c2)OCCO3)c(=O)n1CC(=O)NCC1CCCO1 (centres undefined) the results were esBAF inh 4, C2C12 statin 110* and MITF act 3.
For C[C@H]1CN([C@@H](C)CO)C(=O)c2c(c3ccccc3n2C)-c2ccccc2CO[C@H]1CN(C)C(=O)Nc1ccc2c(c1)OCO2 the results were esBAF inh 60* and C2C12 statin 19.
O=C(C[C@@H]1CC[C@@H](NC(=O)c2ccc(F)cc2)[C@H](CO)O1)NCCc1ccncc1 was read as esBAF inh 0 and C2C12 statin 4.
Cc1cc(NCCCn2ccnc2)n2nc(C)c(-c3ccccc3)c2n1 was read as esBAF inh 47*, MITF act 66 and Wnt act 16.
Cc1cs/c(=N/C(=S)Nc2ccccc2)n1C was read as MITF act 102* and Wnt act 5.
`COc1ccccc1-c1cc(C(F)(F)F)nc(S(=O)(=O)CCCC(=O)N2CCOCC2)n1` gave esBAF inh 10, C2C12 statin 90* and Wnt act -3.
Screening CN(C)c1ccc(NC(=O)Nc2cccc(Cl)c2)cc1 returned esBAF inh 54*, C2C12 statin 14 and MITF act 31.
`NC(N)=Nc1nc(C2COc3ccccc3O2)cs1` (centres undefined) gave MITF act 51 and Wnt act 53*.
Screening Cc1noc(C)c1S(=O)(=O)N(C)C[C@@H]1OCCCC[C@@H](C)Oc2ccc(NC(=O)C3CCCCC3)cc2C(=O)N([C@H](C)CO)C[C@H]1C returned esBAF inh 5 and C2C12 statin -69.
COc1ccc(C2CC(=O)C(C=NCCN3CCN(C(C)=O)CC3)=C(O)C2)cc1 (centres undefined) was read as esBAF inh -5, C2C12 statin 19 and MITF act 10.
CN(C(=O)/C=C/c1ccccc1)C1CCS(=O)(=O)C1 (centres undefined) was read as MITF act -5 and Wnt act 1.
For Cc1ccc(NC(=O)c2ccc(OCC3CCCO3)cc2)c(C)c1 (centres undefined) the results were MITF act -99.
`O=[N+]([O-])c1ccc(Cl)c(NC(=S)N2CCCC2)c1` gave esBAF inh 52*, C2C12 statin 7, MITF act 33 and Wnt act 3.
Screening Cn1cccc1C(=O)C(=O)Nc1ccc(Cl)cc1 returned esBAF inh 13, C2C12 statin 93* and Wnt act 9.
`CC(=O)N1N=C(c2ccccc2)CC1c1cn(C)c2ccccc12` (centres undefined) gave esBAF inh 32, C2C12 statin -1, MITF act -7 and Wnt act 90*.
